# This is a sample that favours compounds with a hit; in the whole collection about 3.4% have one here.
# Bst PK mod – Pyruvate Kinase. actives 1.2% (n = 51,000). Potency, µM. purified pyruvate kinase, luminescence ATP production; ribose 5-phosphate activator present at AC10. AID 361, 2006; in the data active = potency below about 11 µM; inconclusive = mostly about 12 µM to 25 µM;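 the screen sought inhibitors and activators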;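 note: scaled between full activation by ribose 5 phosphate and full inhibition by luteolin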
# GBA mod – Glucocerebrosidase. Lysosomal acid glucosylceramidase (Homo sapiens), P04062. purified enzyme, resorufin glucoside fluorescence (screen aimed at inhibitors), 20 min. Potency, µM. actives 1.1% (n = 48,000). AID 360, 2006; in the data active = potency below about 15 µM; inconclusive = mostly about 16 µM to 33 µM;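 note: the screen sought inhibitors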
#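 Compounds titrated against 0.2 nM normal enzyme, 30 uM resorufin beta-D-glucopyranoside substrate, citrate/phosphate buffer with taurocholate and tween-20, pH 5.9. Reaction ran 20 min at room temperature; fluorescence (Ex 548/Em 600) gave AC50.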
# FLuc inh – qHTS Assay for Inhibitors of Firefly Luciferase; Luciferin 4-monooxygenase (Photinus pyralis), P08659; purified firefly luciferase, luminescence, 8 min; Potency, µM (doses to about 57.1 µM), without a hit: at the highest dose activity change, negative = inhibition, usual class: inhibitors; actives 2.2% (n = 72,000); active = well fitted inhibition curve with a large enough effect; inconclusive = small, poorly fitted or top-dose-only effect; note: % is set by controls: 0 for no effect and ±100 for the full control effect; nearly all actives have a fitted effect of over 40% in size
# Target sequence (P08659 whole entry, looked up): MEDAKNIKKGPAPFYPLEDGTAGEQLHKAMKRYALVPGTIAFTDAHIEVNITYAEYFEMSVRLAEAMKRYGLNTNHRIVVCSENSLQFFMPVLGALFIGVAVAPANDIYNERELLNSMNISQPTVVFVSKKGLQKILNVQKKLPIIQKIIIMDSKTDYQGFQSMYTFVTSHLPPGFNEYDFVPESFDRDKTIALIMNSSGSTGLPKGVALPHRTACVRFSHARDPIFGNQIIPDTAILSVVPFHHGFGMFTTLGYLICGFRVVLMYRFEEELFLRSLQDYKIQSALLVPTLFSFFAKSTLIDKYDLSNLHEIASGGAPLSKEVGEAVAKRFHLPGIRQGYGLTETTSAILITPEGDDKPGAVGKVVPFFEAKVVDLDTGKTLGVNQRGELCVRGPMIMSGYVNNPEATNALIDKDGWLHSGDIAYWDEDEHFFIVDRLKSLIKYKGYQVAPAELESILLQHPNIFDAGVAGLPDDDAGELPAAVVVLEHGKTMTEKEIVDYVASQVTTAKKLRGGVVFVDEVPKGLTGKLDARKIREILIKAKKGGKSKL
#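 Compounds were tested as concentration series (qHTS) against purified P. pyralis luciferase with luciferin and 10 uM ATP in 50 mM imidazole pH 7.2, 50 mM KCl, 7 mM MgCl2, 0.01% Tween 20, 0.05% BSA. Luminescence was read after 8 min at ambient temperature.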
# The depositor's hits bear a star; i = inactive; u = inconclusive; x = no result given; [ ] = remark or other dose. Potency is the fitted concentration of half-maximal effect.
SMILES,Bst PK mod,GBA mod,FLuc inh
COc1ccc(C2=Nn3c(nnc3-c3ccccn3)SC2)cc1OC,>25.6,x,-0.3%[25.5 µM]
COc1ccc(-n2c(=O)c(-c3ccc(Cl)cc3)nc3cnc(N4CCOCC4)nc32)cc1,x,x,-1.6%[11.4 µM]
CC(=O)[C@H]1[C@@H]2C(=O)N(c3cccc(Cl)c3)C(=O)[C@@H]2[C@H]2c3ccccc3C=CN21,>11.4,x,-0.9%[25.5 µM]
Cc1[nH]n2c(=O)c3c(nc2c1-c1ccc(Cl)cc1)CCC3,>57,11.7*,0.8%
c1ccc(-n2ncc3c(NCc4cccnc4)ncnc32)cc1,x,x,-28.0%
O=C(CSc1nnc(Cc2csc(Nc3cccc(Cl)c3)n2)o1)N1CCc2ccccc21,>57,14.5*,0.0%
COc1ccc(-c2cc(C(N)=O)nc(N3CCCCCC3)n2)cc1,u,>76.9,7.94µM*
COc1ccc(-c2cc(C(F)(F)F)nc(N3CCCCCC3)n2)cc1,>57,>76.9,2.7%
O=c1c(-c2ccc(Cl)cc2)nc2cnc(N3CCOCC3)nc2n1CCc1ccccc1,x,x,0.9%[11.4 µM]
N#CCCn1c(=O)c(-c2cc(F)cc(F)c2)nc2cnc(OCc3ccccc3)nc21,x,x,-0.3%[11.4 µM]
CC(=O)Nc1sc2c(c1C#N)CCCCC2,>57,>76.9,-1.6%
CC(C)c1ccc2oc(-c3ccc(NC(=O)c4ncn[nH]4)cc3)nc2c1,i,>76.9,10µM*
COC(=O)C1C(=O)c2c([nH]c(C(=O)OC3CCCC3C)c2C)CC1C (configuration not stated),x,x,10µM*
COCCn1c(=O)c(-c2ccc(Cl)cc2)nc2cnc(OC)nc21,x,x,1.2%[11.4 µM]
COc1ccc(C(=O)Cn2nnc(-c3cccs3)n2)cc1,x,>76.9,-19.4%
O=P(O)(O)OP(=O)(O)O,x,x,2.2%[11.4 µM]
Cc1[nH]n2c(=O)c3c(nc2c1-c1ccccc1)CCC3,>57,9.49*,0.3%
COc1ccc(N2CCN(c3oc(-c4ccccc4OC)nc3C#N)CC2)cc1,x,>76.9,1.7%
CCCn1cnc2c(c1=O)c1nc3ccccc3nc1n2CCC1=CCCCC1,>57,>76.9,3.2%
CCC(=O)Nc1cccc(NC(=O)COc2ccc(OC)cc2)c1,x,>76.9,20µM*
Cc1onc(-c2ccccc2Cl)c1C(=O)Nc1ccc(F)c(F)c1,>57,i,1.0%
Cc1ccc(N(CC(=O)Nc2ccc3c(c2)OCCO3)S(=O)(=O)c2c(C)noc2C)cc1,>57,u,0.5%
Cc1cccc2cc(C(c3nnnn3CC3CCCO3)N3CCCC4(CCCCC4)C3)c(=O)[nH]c12 (configuration not stated),>57,>76.9,-6.3%
O=C1OC2(c3ccc(O)cc3Oc3cc(O)ccc32)c2c1c(-c1ccccc1)c(-c1ccccc1)c(-c1ccccc1)c2-c1ccccc1,x,x,-4.2%[11.4 µM]
CN(C)CCOc1nc(-c2ccccc2)nc2c1oc1ccccc12,10.7*,i,0.7%
SMILES,Bst PK mod,GBA mod,FLuc inh
O=S1(=O)N=C(Nc2ccc(N3CCOCC3)cc2)c2ccccc21,x,>76.9,12.6µM*
COc1ccc(NC(=O)N2CC3(CCN(C(=O)c4cccc(F)c4)CC3)C2)cc1,x,x,1.4%[11.4 µM]
O=C1CCCC=C1[C@@H](O)CCOC(c1ccccc1)(c1ccccc1)c1ccccc1,x,x,0.0%[11.4 µM]
Cc1cc(C(=O)Nc2ccccn2)cs1,x,>76.9,12.6µM*
O=c1n(Cc2cc3c(cc2Cl)OCO3)c(=O)n2n1CC[C@H]1/C(=N\OCc3ccccc3)[C@H]3O[C@@H]3[C@@H](O)[C@@H]12,x,x,0.7%[11.4 µM]
Cc1ccc(NC(=O)CCn2cnc3ccccc3c2=O)cc1Cl,>57,6.51*,0.7%
Cc1cc(C)nc(SCCc2cccc[n+]2C)n1,x,x,2.7%[11.4 µM]
CC(CCC(=O)O)(c1cc(Br)c(O)c(Br)c1)c1cc(Br)c(O)c(Br)c1,x,x,3.5%[11.4 µM]
Cn1c(=O)c2[nH]c(CCCCc3nc4c([nH]3)c(=O)n(C)c(=S)n4C)nc2n(C)c1=S,x,x,2.7%[11.4 µM]
COc1ccc(-c2cc(N3CCCC3)n3ncnc3n2)cc1,9.21*,>76.9,1.8%
COc1ccc2oc(C(=O)C3CC3)c(N)c2c1,x,>76.9,25.1µM*
CN(C)CCC[C@@H]1c2ccccc2Oc2ccc(C(F)(F)F)cc21,x,x,0.2%[11.4 µM]
COc1cccc(C(=O)Nc2ccc(NC(=O)C(C)(C)C)cn2)c1,3.74*,>76.9,3.98µM*
COc1ccc(-c2ccc(-c3noc(-c4cccc(OC)c4)n3)c(OC)n2)cc1,>57,5.99*,3.1%
COc1ccccc1Nc1nc2ccccc2n1C,x,x,15.8µM*
Cc1sc2nc3c4ccccc4c(NCc4ccco4)nn3c(=O)c2c1C,1.96*,u,u
O=C(CCN1C(=O)c2ccccc2C1=O)Nc1ccc(-c2cn3ccsc3n2)cc1,>57,>76.9,-13.8%
O=C(O)c1c(-c2nccc3ccccc23)[nH]c(-c2ccccc2)c1S(=O)(=O)O,x,x,3.1%[11.4 µM]
CCCn1nc(NC(=O)c2cccs2)c2cc3cc(OC)ccc3nc21,i,i,10µM*
Cn1cccc1C(=O)OCC(=O)Nc1cc(C(C)(C)C)nn1-c1ccccc1,>57,>76.9,1.6%
N#Cc1c(/N=C/c2cccs2)sc2c1CCCCC2,1.14*,>76.9,2µM*
COc1ccc(C2C(C(=O)N3CCN(C)CC3)c3ccccc3C(=O)N2C2CCCCC2)cc1 (configuration not stated),>57,x,0.8%
Cc1sc(NC(=O)c2ccc(Cl)s2)c(C(N)=O)c1C,x,>76.9,10µM*
O=C1C[C@@H](O)[C@@H](O)[C@H]2[C@@H]3C(=O)N(Cc4ccccc4)C(=O)[C@@H]3CC[C@H]12,x,x,-0.5%[11.4 µM]
COc1ccccc1-n1cc(C(=O)NCC(=O)N2CCN(c3ccccn3)CC2)c2ccccc2c1=O,u,>76.9,6.31µM*
SMILES,Bst PK mod,GBA mod,FLuc inh
C=CCn1c(-c2ccc(OC)c(OC)c2)cs/c1=N\c1ccccn1,6.93*,>76.9,0.8%
C[N+]1(NCC[N@@+]2(C)CCc3ccccc3C2)CCCCC1,x,x,1.9%[11.4 µM]
O=c1c2ccccc2sn1-c1ccc(S(=O)(=O)N2CCCCC2)cc1,>57,>76.9,-6.8%
CCCn1cnc2c(c1=O)c1nc3ccccc3nc1n2CCc1ccccc1,>57,7.01*,3.2%
O=c1oc(-c2ccco2)nc2ccccc12,x,x,-3.8%
O=C(CSc1nnc(CNc2ccccc2)o1)N1CCc2ccccc21,>57,>76.9,1.6%
Cc1nnc(NCc2ccco2)c2ccccc12,>57,>76.9,0.2%
COc1ccc(C(=O)N2CCC3(CCN(Cc4ccccc4OC)CC3)CC2)cc1,x,x,0.1%[11.4 µM]
O[C@@H]1[C@@H]2c3cc4c(cc3CN3CCC(=C[C@@H]1O)[C@H]23)OCO4,x,x,-3.4%[25.5 µM]
CC[N+](CC)(CC)CCOc1ccc(/C=C\c2ccccc2)cc1,x,x,-1.1%
O=c1[nH]c(SCc2ccccc2[N+](=O)[O-])nc2nc[nH]c12,x,x,-1.0%[11.4 µM]
O=C(c1ccco1)[C@@H]1[C@@H]2C(=O)N(c3ccc(Br)cc3)C(=O)[C@@H]2C2c3ccccc3C=CN21 (some centres not stated),7.2*,>76.9,-11.9%
O=c1cnc2cnc(N3CCOCC3)nc2n1C[C@H]1CCCO1,x,x,0.2%[11.4 µM]
O=C(N/N=C1/C[C@@H](O)[C@@H](O)[C@@H]2[C@@H]3C(=O)N(Cc4ccccc4)C(=O)[C@H]3CC[C@H]12)OCc1ccccc1,x,x,0.8%[11.4 µM]
COc1ncc2nc(-c3ccc(F)cc3)c(=O)n(C)c2n1,x,x,1.3%[11.4 µM]
CC(=O)NCCNc1ccnc(-c2ccccc2C)n1,x,x,1.2%[2.29 µM]
O=C(Nc1ccc(-c2cn3ccsc3n2)cc1)C1CC1,4.93*,i,6.31µM*
NC(=O)C1CCN(C(=O)Nc2ccccc2)CC1,>57,x,x
Cc1ccc(C(=O)Nc2nnn(C)n2)cc1,x,>15.4,25.1µM*
C[C@@]12CC[C@@H]3[C@H](CCC4=CC(=O)CC[C@]43C)[C@@H]1CC[C@@H]2C(=O)Cn1cnc2c(=S)nc[nH]c21,x,x,-1.3%[11.4 µM]
Cc1cc(N2CCCCC2)n2nc(C)c(-c3ccccc3)c2n1,>57,>76.9,-0.6%
Cc1nc2cnc(N3CCOCC3)nc2n(Cc2ccc(F)cc2)c1=O,x,x,1.0%[11.4 µM]
CC(=O)n1c(COS(C)(=O)=O)nc2ccccc21,x,x,2.4%[11.4 µM]
C/C(=N/NS(=O)(=O)c1ccc(C)cc1)P(=O)(O)O,x,x,2.8%[11.4 µM]
CN1[C@@H]2CC(OC(=O)[C@H](CO)c3ccccc3)C[C@@H]1[C@H]1O[C@H]12 (some centres not stated),x,x,2.5%

# High-throughput results (PubChem)
